Assays:
Assay in all cases: DAPPL (digital affinity profiling via proximity ligation, sequencing); 10 mM Tris-HCl pH 7.5, 50 mM NaCl, 1 mM DTT, 4% glycerol, room temperature, 30 min; GST-TFs on glutathione beads, 16-mer random dsDNA library, 0.1% formaldehyde crosslink after washing; high values mean tight binding
FEV = molecular target: T1, FEV (Homo sapiens, UniProt Q99581 1-238); conditions: protein: recombinant; tags: N-terminal GST; dsDNA, one strand shown
T1 sequence: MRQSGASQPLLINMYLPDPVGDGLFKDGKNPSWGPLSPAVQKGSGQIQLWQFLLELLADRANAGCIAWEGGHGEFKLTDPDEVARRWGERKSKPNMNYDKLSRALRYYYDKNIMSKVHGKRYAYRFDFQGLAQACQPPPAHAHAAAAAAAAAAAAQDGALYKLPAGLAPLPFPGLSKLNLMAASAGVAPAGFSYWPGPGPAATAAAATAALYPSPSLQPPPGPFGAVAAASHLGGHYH
In short: (§1)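 Sequencing on an Illumina NextSeq500 followed washing, crosslinking with 0.1% formaldehyde, proximity ligation (BsaI/T4 ligase, 1 h, 37 °C) and PCR amplification of pools that had been incubated for 30 min at room temperature with 200 nmole of a random double-stranded 16-mer DNA library in Tris/NaCl/DTT/glycerol buffer. Each pool held DNA-barcoded human transcription factors, expressed in yeast as GST fusions and captured on glutathione beads, plus a tag-only sample. Binding signal is a hexamer's read frequency for a factor divided by its frequency in the tag-only sample.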

ETV5 = ETV5 (Homo sapiens, UniProt P41161 1-510); conditions: protein: recombinant; tags: N-terminal GST; dsDNA, one strand shown
Chain of ETV5 (P41161 whole entry): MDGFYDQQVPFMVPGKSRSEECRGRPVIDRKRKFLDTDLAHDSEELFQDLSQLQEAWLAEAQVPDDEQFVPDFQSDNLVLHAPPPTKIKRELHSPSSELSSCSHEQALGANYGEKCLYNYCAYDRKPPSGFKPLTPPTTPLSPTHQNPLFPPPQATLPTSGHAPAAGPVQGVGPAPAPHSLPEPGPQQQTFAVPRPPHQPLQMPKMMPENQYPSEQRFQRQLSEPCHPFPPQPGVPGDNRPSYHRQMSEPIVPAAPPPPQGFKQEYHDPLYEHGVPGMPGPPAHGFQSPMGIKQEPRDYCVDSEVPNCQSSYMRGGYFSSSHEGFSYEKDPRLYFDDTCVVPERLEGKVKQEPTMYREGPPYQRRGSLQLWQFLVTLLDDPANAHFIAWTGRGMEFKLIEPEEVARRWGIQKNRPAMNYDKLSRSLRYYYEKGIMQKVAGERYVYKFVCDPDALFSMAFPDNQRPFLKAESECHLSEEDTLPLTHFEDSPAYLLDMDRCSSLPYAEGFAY
In short: as §1

HSF1 = HSF1 (Homo sapiens, UniProt Q00613 1-529); conditions: protein: recombinant; tags: N-terminal GST; chain copies: 3; dsDNA, one strand shown
Chain of HSF1 (Q00613 whole entry): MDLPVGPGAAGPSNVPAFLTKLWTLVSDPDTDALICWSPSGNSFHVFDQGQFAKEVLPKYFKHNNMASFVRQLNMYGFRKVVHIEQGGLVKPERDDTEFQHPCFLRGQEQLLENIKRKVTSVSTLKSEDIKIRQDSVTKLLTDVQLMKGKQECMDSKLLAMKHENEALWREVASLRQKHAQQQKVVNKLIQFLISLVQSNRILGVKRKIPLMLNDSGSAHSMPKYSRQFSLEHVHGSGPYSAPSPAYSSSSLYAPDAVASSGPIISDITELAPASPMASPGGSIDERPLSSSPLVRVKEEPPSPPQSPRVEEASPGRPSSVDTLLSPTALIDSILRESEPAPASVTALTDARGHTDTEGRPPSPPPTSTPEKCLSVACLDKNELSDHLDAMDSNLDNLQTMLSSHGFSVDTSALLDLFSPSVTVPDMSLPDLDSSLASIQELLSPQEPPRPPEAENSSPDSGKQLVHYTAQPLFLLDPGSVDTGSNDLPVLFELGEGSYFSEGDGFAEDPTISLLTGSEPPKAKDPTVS
In short: as §1

SPIC = molecular target: T2, SPIC (Homo sapiens, UniProt Q8N5J4 1-248); conditions: protein: recombinant; tags: N-terminal GST; dsDNA, one strand shown
T2 sequence: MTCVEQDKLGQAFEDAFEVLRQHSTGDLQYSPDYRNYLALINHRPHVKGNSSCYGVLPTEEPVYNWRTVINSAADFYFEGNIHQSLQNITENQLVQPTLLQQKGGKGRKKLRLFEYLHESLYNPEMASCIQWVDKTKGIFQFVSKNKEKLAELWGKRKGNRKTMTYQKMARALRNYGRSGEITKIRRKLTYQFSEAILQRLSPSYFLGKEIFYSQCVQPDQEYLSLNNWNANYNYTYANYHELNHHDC
In short: as §1

ELF4 = ELF4 (Homo sapiens, UniProt Q99607 1-663); conditions: protein: recombinant; tags: N-terminal GST; dsDNA, one strand shown
Chain of ELF4 (Q99607 whole entry): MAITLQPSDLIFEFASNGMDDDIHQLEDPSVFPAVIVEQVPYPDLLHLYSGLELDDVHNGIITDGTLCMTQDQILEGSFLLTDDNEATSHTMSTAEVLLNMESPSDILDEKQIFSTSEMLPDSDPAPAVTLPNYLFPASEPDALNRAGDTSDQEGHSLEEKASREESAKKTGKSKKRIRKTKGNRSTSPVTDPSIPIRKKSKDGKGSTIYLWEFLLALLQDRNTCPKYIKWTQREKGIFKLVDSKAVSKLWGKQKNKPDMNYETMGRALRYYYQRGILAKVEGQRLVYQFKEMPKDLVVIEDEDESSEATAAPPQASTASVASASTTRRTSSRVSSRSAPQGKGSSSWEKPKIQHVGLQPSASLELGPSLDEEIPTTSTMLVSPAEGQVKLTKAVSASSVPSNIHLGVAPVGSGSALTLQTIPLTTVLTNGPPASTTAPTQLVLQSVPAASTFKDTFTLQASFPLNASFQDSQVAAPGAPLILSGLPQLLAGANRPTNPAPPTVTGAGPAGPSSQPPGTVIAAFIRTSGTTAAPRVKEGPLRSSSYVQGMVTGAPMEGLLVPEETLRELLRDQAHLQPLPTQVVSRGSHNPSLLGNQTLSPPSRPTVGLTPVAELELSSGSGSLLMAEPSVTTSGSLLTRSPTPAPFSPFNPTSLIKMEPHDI
In short: as §1

ELK4 = molecular target: T3, ELK4 (Homo sapiens, UniProt P28324-2 1-405); conditions: protein: recombinant; tags: N-terminal GST; dsDNA, one strand shown
T3 sequence: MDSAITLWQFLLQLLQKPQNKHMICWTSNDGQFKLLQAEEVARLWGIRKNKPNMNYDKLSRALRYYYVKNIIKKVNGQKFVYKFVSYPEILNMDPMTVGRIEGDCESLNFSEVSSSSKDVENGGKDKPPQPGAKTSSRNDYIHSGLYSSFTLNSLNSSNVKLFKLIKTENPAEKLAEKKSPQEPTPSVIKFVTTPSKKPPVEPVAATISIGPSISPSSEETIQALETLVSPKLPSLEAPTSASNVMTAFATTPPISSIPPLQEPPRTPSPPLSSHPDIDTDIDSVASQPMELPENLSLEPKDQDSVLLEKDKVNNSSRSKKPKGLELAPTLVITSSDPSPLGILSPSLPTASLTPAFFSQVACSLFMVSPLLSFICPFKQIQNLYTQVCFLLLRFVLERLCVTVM
In short: as §1

ETV2 = molecular target: T4, ETV2 (Homo sapiens, UniProt O00321 1-342); conditions: protein: recombinant; tags: N-terminal GST; dsDNA, one strand shown
T4 sequence: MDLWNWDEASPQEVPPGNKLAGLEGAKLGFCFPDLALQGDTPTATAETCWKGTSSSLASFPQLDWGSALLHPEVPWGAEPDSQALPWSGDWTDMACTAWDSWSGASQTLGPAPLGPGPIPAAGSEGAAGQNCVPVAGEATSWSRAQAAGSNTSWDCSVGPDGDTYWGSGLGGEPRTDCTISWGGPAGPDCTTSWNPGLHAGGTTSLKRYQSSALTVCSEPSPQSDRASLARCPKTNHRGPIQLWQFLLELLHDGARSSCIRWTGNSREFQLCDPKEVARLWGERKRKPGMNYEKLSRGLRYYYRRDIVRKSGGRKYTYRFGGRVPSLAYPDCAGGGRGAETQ
In short: as §1

ELF3 = molecular target: T5, ELF3 (Homo sapiens, UniProt P78545 1-371); conditions: protein: recombinant; tags: N-terminal GST; dsDNA, one strand shown
T5 sequence: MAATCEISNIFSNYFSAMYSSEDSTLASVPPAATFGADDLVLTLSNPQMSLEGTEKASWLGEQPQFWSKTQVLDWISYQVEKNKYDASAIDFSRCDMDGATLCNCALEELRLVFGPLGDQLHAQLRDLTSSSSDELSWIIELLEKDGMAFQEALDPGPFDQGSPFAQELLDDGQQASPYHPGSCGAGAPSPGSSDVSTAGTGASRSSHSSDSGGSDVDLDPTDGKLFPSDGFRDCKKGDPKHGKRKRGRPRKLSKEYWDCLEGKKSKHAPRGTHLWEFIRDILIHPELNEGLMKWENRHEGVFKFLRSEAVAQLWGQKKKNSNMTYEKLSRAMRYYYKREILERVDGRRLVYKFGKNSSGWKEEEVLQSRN
In short: as §1

CRX = CRX (Homo sapiens, UniProt O43186 1-299); conditions: protein: recombinant; tags: N-terminal GST; dsDNA, one strand shown
Chain of CRX (O43186 whole entry): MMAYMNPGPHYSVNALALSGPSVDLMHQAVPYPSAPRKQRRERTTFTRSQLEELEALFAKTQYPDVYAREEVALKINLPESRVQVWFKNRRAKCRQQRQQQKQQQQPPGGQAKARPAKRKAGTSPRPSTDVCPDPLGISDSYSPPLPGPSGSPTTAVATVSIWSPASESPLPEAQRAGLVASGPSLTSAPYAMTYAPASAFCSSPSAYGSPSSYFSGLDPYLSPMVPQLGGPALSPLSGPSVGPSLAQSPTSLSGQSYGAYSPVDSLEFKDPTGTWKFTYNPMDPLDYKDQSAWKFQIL
In short: as §1

ETV1 = ETV1 (Homo sapiens, UniProt P50549 1-477); conditions: protein: recombinant; tags: N-terminal GST; dsDNA, one strand shown
Chain of ETV1 (P50549 whole entry): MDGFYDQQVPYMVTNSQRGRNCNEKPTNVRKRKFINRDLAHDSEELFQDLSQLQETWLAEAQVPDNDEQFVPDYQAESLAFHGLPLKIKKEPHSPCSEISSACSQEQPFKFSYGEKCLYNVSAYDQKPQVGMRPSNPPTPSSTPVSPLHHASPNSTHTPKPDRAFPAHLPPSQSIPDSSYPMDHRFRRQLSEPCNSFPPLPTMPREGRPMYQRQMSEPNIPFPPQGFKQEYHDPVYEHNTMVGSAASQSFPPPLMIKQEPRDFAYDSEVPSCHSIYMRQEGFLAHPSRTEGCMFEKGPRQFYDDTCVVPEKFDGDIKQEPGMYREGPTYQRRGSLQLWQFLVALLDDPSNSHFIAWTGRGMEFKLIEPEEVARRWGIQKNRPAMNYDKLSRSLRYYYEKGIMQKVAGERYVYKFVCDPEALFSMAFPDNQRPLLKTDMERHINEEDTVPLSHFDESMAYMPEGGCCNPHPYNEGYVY
In short: as §1

| Sequence | binding signal (FEV) | binding signal (ETV5) | binding signal (HSF1) | binding signal (SPIC) | binding signal (ELF4) | binding signal (ELK4) | binding signal (ETV2) | binding signal (ELF3) | binding signal (CRX) | binding signal (ETV1) |
| --- | --- | --- | --- | --- | --- | --- | --- | --- | --- | --- |
| TTTGAA | 1.13 fold enrichment (6-mer frequency, TF over GST control) | 1.26 fold enrichment (6-mer frequency, TF over GST control) | 1.24 fold enrichment (6-mer frequency, TF over GST control) | 1.24 fold enrichment (6-mer frequency, TF over GST control) | 1.32 fold enrichment (6-mer frequency, TF over GST control) | 1.34 fold enrichment (6-mer frequency, TF over GST control) | 1.38 fold enrichment (6-mer frequency, TF over GST control) | 1.3 fold enrichment (6-mer frequency, TF over GST control) | 1.28 fold enrichment (6-mer frequency, TF over GST control) | 1.19 fold enrichment (6-mer frequency, TF over GST control) |
| TCTTAT | 1.27 fold enrichment (6-mer frequency, TF over GST control) | 1.26 fold enrichment (6-mer frequency, TF over GST control) | 1.57 fold enrichment (6-mer frequency, TF over GST control) | 1.3 fold enrichment (6-mer frequency, TF over GST control) | 1.21 fold enrichment (6-mer frequency, TF over GST control) | 1.3 fold enrichment (6-mer frequency, TF over GST control) | 1.22 fold enrichment (6-mer frequency, TF over GST control) | 1.36 fold enrichment (6-mer frequency, TF over GST control) | 2.21 fold enrichment (6-mer frequency, TF over GST control) | 1.32 fold enrichment (6-mer frequency, TF over GST control) |
| GAATTT | 1.19 fold enrichment (6-mer frequency, TF over GST control) | 1.26 fold enrichment (6-mer frequency, TF over GST control) | 1.7 fold enrichment (6-mer frequency, TF over GST control) | 1.39 fold enrichment (6-mer frequency, TF over GST control) | 1.25 fold enrichment (6-mer frequency, TF over GST control) | 1.31 fold enrichment (6-mer frequency, TF over GST control) | 1.14 fold enrichment (6-mer frequency, TF over GST control) | 1.13 fold enrichment (6-mer frequency, TF over GST control) | 1.39 fold enrichment (6-mer frequency, TF over GST control) | 1.24 fold enrichment (6-mer frequency, TF over GST control) |
| ATGACG | 1.32 fold enrichment (6-mer frequency, TF over GST control) | 1.4 fold enrichment (6-mer frequency, TF over GST control) | 1.13 fold enrichment (6-mer frequency, TF over GST control) | 1.18 fold enrichment (6-mer frequency, TF over GST control) | 1.39 fold enrichment (6-mer frequency, TF over GST control) | 1.47 fold enrichment (6-mer frequency, TF over GST control) | 1.25 fold enrichment (6-mer frequency, TF over GST control) | 1.3 fold enrichment (6-mer frequency, TF over GST control) | 1.11 fold enrichment (6-mer frequency, TF over GST control) | 1.3 fold enrichment (6-mer frequency, TF over GST control) |
| TCCGGT | 6.6 fold enrichment (6-mer frequency, TF over GST control) | 3.98 fold enrichment (6-mer frequency, TF over GST control) | 1.09 fold enrichment (6-mer frequency, TF over GST control) | 3.59 fold enrichment (6-mer frequency, TF over GST control) | 3.32 fold enrichment (6-mer frequency, TF over GST control) | 3.14 fold enrichment (6-mer frequency, TF over GST control) | 3.65 fold enrichment (6-mer frequency, TF over GST control) | 3.41 fold enrichment (6-mer frequency, TF over GST control) | 1.04 fold enrichment (6-mer frequency, TF over GST control) | 3.87 fold enrichment (6-mer frequency, TF over GST control) |
| TATTCC | 1.61 fold enrichment (6-mer frequency, TF over GST control) | 1.72 fold enrichment (6-mer frequency, TF over GST control) | 2.11 fold enrichment (6-mer frequency, TF over GST control) | 1.74 fold enrichment (6-mer frequency, TF over GST control) | 1.62 fold enrichment (6-mer frequency, TF over GST control) | 1.44 fold enrichment (6-mer frequency, TF over GST control) | 1.68 fold enrichment (6-mer frequency, TF over GST control) | 1.5 fold enrichment (6-mer frequency, TF over GST control) | 1.77 fold enrichment (6-mer frequency, TF over GST control) | 1.52 fold enrichment (6-mer frequency, TF over GST control) |
| GCTATA | 1.14 fold enrichment (6-mer frequency, TF over GST control) | 1.18 fold enrichment (6-mer frequency, TF over GST control) | 1.08 fold enrichment (6-mer frequency, TF over GST control) | 1.08 fold enrichment (6-mer frequency, TF over GST control) | 1.14 fold enrichment (6-mer frequency, TF over GST control) | 1.18 fold enrichment (6-mer frequency, TF over GST control) | 1.2 fold enrichment (6-mer frequency, TF over GST control) | 1.22 fold enrichment (6-mer frequency, TF over GST control) | 1.23 fold enrichment (6-mer frequency, TF over GST control) | 1.14 fold enrichment (6-mer frequency, TF over GST control) |
